Results on one sequence are retold here after PMC7862700, “An all-to-all approach to the identification of sequence-specific readers for epigenetic DNA modifications on cytosine”.

Holding throughout (assay): DAPPL (digital affinity profiling via proximity ligation, sequencing); 10 mM Tris-HCl pH 7.5, 50 mM NaCl, 1 mM DTT, 4% glycerol, room temperature, 30 min; GST-TFs on glutathione beads, 16-mer random dsDNA library, 0.1% formaldehyde crosslink after washing; high values mean tight binding
The target in one experiment is T1, FEV (Homo sapiens, UniProt Q99581 1-238).
T1 sequence: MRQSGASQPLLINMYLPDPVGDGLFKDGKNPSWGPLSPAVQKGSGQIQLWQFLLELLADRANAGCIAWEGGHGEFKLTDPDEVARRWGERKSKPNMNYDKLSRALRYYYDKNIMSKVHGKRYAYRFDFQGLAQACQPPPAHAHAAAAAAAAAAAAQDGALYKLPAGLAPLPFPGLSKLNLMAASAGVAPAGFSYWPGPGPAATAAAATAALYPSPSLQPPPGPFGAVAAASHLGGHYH
As to conditions: protein: recombinant; tags: N-terminal GST; dsDNA, one strand shown. An outline of the steps: (§1)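 A tag-only sample was pooled with DNA-barcoded human transcription factors that had been expressed in yeast as GST fusions and captured on glutathione beads. The pools were incubated for 30 min at room temperature with 200 nmole of a random double-stranded 16-mer DNA library in Tris/NaCl/DTT/glycerol buffer, then washed, crosslinked with 0.1% formaldehyde, proximity-ligated (BsaI/T4 ligase, 1 h, 37 °C), PCR-amplified and sequenced on an Illumina NextSeq500. Binding signal is each hexamer's read frequency for a factor divided by its frequency for the tag-only sample.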

For a further experiment, the target named is ETV5 (Homo sapiens, UniProt P41161 1-510). The settings on record: protein: recombinant; tags: N-terminal GST; dsDNA, one strand shown. In outline:
as §1

For the next experiment, the target named is HSF1 (Homo sapiens, UniProt Q00613 1-529). As to conditions: protein: recombinant; tags: N-terminal GST; chain copies: 3; dsDNA, one strand shown. An outline of the steps: as §1
Sequence of HSF1 (Q00613 whole entry): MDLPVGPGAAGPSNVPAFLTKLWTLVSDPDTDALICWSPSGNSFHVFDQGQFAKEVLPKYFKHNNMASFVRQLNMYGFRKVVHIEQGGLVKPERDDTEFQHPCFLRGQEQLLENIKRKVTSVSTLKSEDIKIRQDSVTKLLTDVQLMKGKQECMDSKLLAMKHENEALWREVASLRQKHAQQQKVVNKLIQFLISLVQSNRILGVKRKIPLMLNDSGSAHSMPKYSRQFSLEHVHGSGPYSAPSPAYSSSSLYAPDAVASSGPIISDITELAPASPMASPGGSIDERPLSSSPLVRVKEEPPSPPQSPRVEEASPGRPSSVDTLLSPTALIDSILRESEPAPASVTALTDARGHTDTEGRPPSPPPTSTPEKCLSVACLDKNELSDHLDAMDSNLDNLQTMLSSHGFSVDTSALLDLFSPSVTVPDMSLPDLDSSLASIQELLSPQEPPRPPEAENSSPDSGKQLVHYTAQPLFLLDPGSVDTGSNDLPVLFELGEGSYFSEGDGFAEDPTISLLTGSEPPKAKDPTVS
Another experiment deals with T2, SPIC (Homo sapiens, UniProt Q8N5J4 1-248).
T2 sequence: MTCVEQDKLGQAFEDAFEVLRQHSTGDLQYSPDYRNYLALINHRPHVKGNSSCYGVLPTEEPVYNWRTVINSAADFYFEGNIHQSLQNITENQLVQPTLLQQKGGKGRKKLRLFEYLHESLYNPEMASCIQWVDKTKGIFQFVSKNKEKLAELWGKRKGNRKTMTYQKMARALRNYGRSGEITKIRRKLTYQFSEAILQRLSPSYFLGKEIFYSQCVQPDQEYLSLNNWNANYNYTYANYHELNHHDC
As to conditions: protein: recombinant; tags: N-terminal GST; dsDNA, one strand shown. An outline of the steps: as §1

The target in a further experiment is ELF4 (Homo sapiens, UniProt Q99607 1-663). As to conditions: protein: recombinant; tags: N-terminal GST; dsDNA, one strand shown. In outline: as §1
Sequence of ELF4 (Q99607 whole entry): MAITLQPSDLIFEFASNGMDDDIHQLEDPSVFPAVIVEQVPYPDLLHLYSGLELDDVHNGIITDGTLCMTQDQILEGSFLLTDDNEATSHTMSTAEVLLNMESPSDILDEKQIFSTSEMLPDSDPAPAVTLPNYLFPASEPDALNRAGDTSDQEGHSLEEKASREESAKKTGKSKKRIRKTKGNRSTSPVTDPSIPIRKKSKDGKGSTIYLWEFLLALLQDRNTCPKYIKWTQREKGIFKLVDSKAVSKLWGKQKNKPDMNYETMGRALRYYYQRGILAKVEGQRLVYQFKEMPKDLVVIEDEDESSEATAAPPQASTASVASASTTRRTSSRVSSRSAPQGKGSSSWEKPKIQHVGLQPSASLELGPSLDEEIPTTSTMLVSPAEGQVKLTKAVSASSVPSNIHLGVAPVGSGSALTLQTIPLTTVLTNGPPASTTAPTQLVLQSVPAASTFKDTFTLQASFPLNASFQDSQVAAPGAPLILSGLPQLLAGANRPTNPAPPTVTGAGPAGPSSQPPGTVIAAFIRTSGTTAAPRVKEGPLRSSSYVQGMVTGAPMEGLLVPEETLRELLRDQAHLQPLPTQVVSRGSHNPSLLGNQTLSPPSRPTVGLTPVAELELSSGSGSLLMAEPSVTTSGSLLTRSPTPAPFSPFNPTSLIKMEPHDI
The target of a further experiment is T3, ELK4 (Homo sapiens, UniProt P28324-2 1-405).
T3 sequence: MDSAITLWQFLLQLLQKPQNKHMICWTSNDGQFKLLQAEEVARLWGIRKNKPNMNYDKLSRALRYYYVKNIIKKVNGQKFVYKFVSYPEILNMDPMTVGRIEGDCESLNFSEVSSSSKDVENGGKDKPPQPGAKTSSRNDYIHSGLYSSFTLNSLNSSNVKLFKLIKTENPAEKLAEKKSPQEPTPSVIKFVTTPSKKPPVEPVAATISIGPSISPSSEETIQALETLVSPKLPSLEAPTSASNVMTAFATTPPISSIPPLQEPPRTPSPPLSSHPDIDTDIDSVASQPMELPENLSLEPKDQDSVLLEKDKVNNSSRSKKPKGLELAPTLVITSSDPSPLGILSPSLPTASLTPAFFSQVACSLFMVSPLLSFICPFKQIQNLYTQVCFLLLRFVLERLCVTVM
As to conditions: protein: recombinant; tags: N-terminal GST; dsDNA, one strand shown. In outline: as §1

A further experiment deals with T4, ETV2 (Homo sapiens, UniProt O00321 1-342).
T4 sequence: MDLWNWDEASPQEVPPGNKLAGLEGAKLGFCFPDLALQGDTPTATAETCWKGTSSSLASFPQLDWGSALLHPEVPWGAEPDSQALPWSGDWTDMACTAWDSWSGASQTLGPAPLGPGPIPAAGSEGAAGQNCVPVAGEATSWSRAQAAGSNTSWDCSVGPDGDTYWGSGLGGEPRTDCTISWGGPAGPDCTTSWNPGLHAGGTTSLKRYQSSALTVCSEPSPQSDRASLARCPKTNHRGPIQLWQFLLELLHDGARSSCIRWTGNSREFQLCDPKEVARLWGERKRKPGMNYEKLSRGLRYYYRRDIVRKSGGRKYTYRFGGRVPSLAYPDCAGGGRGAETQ
As to conditions: protein: recombinant; tags: N-terminal GST; dsDNA, one strand shown. An outline of the steps:
as §1

Another experiment addresses T5, ELF3 (Homo sapiens, UniProt P78545 1-371).
T5 sequence: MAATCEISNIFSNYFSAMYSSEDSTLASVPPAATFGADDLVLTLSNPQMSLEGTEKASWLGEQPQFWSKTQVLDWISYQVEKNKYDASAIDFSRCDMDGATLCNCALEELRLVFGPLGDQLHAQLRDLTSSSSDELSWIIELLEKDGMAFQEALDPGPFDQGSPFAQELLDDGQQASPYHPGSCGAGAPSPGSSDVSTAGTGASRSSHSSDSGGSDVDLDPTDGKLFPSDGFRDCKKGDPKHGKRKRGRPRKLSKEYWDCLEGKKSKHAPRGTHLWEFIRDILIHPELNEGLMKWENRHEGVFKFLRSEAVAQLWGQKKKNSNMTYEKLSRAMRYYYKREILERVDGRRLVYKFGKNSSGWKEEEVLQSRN
As to conditions: protein: recombinant; tags: N-terminal GST; dsDNA, one strand shown. In outline: as §1

The target of a further experiment is CRX (Homo sapiens, UniProt O43186 1-299). As to conditions: protein: recombinant; tags: N-terminal GST; dsDNA, one strand shown. In outline: as §1
Sequence of CRX (O43186 whole entry): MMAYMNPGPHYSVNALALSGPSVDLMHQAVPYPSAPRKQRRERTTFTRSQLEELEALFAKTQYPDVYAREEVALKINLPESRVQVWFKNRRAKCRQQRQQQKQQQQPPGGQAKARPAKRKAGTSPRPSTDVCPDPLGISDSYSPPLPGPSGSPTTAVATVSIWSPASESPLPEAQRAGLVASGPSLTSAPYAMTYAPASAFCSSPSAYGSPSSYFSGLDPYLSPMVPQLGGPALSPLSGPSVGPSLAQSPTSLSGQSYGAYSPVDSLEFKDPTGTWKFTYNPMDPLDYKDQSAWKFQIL
The target of a further experiment is ETV1 (Homo sapiens, UniProt P50549 1-477). As to conditions: protein: recombinant; tags: N-terminal GST; dsDNA, one strand shown. In outline: as §1
Sequence of ETV1 (P50549 whole entry): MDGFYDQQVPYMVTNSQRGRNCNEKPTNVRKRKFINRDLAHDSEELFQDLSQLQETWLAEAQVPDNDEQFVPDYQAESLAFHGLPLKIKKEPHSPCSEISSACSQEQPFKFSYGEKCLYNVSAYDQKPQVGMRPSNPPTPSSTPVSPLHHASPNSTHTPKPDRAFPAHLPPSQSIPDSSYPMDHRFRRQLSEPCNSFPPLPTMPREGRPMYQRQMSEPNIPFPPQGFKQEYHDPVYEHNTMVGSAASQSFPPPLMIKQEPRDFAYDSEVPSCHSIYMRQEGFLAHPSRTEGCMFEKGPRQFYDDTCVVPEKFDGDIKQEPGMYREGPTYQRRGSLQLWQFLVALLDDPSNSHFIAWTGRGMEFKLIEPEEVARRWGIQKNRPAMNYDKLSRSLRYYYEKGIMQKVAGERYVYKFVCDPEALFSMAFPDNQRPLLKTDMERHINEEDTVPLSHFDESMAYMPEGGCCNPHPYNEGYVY
A further experiment addresses T6, ERF (Homo sapiens, UniProt P50548 1-548).
T6 sequence: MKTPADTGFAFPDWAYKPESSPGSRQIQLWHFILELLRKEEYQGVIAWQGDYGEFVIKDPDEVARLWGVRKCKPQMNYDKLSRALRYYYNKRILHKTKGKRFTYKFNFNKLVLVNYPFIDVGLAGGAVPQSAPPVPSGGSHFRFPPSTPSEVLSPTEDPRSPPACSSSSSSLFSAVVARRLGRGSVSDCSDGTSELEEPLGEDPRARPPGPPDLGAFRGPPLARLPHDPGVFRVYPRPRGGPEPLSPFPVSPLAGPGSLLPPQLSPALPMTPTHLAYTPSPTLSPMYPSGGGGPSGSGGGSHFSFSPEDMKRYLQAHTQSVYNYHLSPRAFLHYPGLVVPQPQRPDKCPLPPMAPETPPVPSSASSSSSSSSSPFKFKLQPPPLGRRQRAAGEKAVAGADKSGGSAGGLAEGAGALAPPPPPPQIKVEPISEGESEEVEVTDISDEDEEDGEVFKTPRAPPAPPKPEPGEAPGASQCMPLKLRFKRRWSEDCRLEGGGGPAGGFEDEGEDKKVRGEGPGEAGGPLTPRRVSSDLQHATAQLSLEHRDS
As to conditions: protein: recombinant; tags: N-terminal GST; dsDNA, one strand shown. An outline of the steps:
as §1

In the next experiment the target is T7, ETV3L (Homo sapiens, UniProt Q6ZN32 1-361).
T7 sequence: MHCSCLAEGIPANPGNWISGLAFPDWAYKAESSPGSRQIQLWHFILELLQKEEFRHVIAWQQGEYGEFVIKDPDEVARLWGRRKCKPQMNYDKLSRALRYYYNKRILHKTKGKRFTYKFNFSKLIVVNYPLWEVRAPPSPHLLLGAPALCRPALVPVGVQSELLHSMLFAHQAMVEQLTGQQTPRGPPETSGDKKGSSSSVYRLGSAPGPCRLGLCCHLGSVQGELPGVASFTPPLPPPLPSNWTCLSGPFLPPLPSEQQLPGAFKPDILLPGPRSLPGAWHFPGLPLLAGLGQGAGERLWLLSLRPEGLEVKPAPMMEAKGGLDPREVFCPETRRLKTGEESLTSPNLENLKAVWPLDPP
The settings on record: protein: recombinant; tags: N-terminal GST; dsDNA, one strand shown. An outline of the steps:
as §1

Another experiment deals with T8, ETS2 (Homo sapiens, UniProt P15036 1-469).
T8 sequence: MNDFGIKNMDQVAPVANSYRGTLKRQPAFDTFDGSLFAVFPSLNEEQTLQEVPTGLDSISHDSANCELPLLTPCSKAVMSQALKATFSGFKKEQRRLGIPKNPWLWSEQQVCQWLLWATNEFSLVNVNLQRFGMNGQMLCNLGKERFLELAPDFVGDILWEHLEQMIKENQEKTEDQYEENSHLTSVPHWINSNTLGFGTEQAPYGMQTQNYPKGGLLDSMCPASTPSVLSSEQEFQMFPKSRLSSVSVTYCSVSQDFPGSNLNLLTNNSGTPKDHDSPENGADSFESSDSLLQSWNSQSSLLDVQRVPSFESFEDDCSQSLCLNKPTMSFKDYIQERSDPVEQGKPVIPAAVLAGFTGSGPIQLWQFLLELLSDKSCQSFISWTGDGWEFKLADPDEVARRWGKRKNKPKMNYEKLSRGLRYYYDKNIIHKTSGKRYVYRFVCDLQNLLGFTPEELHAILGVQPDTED
The settings on record: protein: recombinant; tags: N-terminal GST; dsDNA, one strand shown. An outline of the steps: as §1

The next experiment addresses T9, SPDEF (Homo sapiens, UniProt O95238 1-335).
T9 sequence: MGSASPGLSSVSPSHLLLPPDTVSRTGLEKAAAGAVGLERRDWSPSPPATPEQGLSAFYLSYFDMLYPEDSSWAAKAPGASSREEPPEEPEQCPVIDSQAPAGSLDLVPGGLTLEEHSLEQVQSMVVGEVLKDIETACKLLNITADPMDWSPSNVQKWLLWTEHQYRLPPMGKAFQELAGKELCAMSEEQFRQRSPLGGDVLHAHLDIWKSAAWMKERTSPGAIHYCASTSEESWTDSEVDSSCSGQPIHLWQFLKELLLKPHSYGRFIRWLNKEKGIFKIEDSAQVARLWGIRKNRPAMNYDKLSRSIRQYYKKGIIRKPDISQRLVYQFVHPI
As to conditions: protein: recombinant; tags: N-terminal GST; dsDNA, one strand shown. In outline:
as §1

A further experiment addresses T10, ETV7 (Homo sapiens, UniProt Q9Y603 1-341).
T10 sequence: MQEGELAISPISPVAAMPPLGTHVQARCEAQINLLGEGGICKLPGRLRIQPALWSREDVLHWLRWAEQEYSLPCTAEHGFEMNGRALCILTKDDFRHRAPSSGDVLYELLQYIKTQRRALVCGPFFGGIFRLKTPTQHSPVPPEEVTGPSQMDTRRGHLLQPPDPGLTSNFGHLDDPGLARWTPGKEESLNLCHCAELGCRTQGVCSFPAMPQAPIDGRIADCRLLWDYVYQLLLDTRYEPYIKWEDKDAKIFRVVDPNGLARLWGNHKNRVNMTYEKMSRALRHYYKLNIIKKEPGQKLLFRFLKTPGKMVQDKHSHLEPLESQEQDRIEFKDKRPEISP
The settings on record: protein: recombinant; tags: N-terminal GST; dsDNA, one strand shown. In outline:
as §1

The next experiment concerns the target T11, ELF5 (Homo sapiens, UniProt Q9UKW6-2 1-255).
T11 sequence: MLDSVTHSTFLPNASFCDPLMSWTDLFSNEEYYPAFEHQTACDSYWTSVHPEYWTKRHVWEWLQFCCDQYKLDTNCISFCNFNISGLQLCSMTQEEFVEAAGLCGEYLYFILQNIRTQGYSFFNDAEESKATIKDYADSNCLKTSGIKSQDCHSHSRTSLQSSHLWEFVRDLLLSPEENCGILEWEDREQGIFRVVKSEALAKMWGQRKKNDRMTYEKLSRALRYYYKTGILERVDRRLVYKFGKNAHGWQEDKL
As to conditions: protein: recombinant; tags: N-terminal GST; dsDNA, one strand shown. An outline of the steps:
as §1

The target of the next experiment is T12, ETV3 (Homo sapiens, UniProt P41162-2 1-143).
T12 sequence: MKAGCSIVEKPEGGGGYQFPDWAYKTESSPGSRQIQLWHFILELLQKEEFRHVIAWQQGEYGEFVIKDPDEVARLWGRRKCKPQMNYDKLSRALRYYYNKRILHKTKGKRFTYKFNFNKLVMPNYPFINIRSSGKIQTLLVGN
The settings on record: protein: recombinant; tags: N-terminal GST; dsDNA, one strand shown. In outline: as §1

A further experiment has as its target ETV6 (Homo sapiens, UniProt P41212 1-452). As to conditions: protein: recombinant; tags: N-terminal GST; dsDNA, one strand shown. In outline:
as §1

Sequence of ETV6 (P41212 whole entry): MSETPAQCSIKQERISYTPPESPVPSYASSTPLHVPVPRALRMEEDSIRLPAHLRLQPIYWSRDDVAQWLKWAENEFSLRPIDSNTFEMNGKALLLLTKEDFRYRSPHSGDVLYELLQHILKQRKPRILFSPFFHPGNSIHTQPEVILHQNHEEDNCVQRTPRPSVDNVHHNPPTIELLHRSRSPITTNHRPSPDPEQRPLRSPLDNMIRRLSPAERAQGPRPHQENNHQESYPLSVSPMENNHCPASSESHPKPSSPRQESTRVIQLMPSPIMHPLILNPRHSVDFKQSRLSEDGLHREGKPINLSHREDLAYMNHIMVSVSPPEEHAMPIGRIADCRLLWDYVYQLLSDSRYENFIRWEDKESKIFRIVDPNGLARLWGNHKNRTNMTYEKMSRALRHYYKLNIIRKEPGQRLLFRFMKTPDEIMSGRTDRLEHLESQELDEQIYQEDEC
Sequence of ETV5 (P41161 whole entry): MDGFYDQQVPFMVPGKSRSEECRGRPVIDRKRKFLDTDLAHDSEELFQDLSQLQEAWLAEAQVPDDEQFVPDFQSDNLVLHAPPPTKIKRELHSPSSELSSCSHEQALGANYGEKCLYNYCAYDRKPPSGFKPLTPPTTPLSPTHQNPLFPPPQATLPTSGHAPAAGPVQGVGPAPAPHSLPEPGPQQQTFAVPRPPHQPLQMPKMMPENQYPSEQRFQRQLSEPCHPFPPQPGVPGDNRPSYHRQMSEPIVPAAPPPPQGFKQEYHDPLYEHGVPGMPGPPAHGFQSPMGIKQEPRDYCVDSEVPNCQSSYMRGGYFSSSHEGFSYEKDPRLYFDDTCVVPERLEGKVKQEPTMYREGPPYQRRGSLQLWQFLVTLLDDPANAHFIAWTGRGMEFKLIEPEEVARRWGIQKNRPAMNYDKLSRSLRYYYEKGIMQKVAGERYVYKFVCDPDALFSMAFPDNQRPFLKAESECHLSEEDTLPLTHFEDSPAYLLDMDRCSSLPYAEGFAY

With TTACTT, the binding signal with FEV is 1.55 fold enrichment (6-mer frequency, TF over GST control); with ETV5 it was 1.53 fold enrichment (6-mer frequency, TF over GST control); with HSF1 it was 1.41 fold enrichment (6-mer frequency, TF over GST control); with SPIC it was 1.33 fold enrichment (6-mer frequency, TF over GST control); with ELF4, 1.46 fold enrichment (6-mer frequency, TF over GST control); in the experiment with ELK4, 1.33 fold enrichment (6-mer frequency, TF over GST control). The binding signal is 1.66 fold enrichment (6-mer frequency, TF over GST control) with ETV2; 1.75 fold enrichment (6-mer frequency, TF over GST control) with ELF3; 1.95 fold enrichment (6-mer frequency, TF over GST control) with CRX; 1.55 fold enrichment (6-mer frequency, TF over GST control) in the experiment with ETV1; 1.49 fold enrichment (6-mer frequency, TF over GST control) in the experiment with ERF; 1.37 fold enrichment (6-mer frequency, TF over GST control) with ETV3L. In addition, the binding signal with ETS2 is 1.48 fold enrichment (6-mer frequency, TF over GST control); with SPDEF, 1.45 fold enrichment (6-mer frequency, TF over GST control); with ETV7, 1.43 fold enrichment (6-mer frequency, TF over GST control); with ELF5, 1.54 fold enrichment (6-mer frequency, TF over GST control); with ETV3, 1.58 fold enrichment (6-mer frequency, TF over GST control); with ETV6, 1.62 fold enrichment (6-mer frequency, TF over GST control).
